# Bioassay records deposited in PubChem BioAssay by National Center for Advancing Translational Sciences (NCATS).
# ELG1 genotoxic: genotoxicity induction in ELG1-luciferase HEK293T cells; HEK293T ELG1-luciferase reporter, luminescence, 16 h; Potency, µM (titrated, usually from 46 µM), actives largely listed as activators; actives 1.3% (n = 330,000); AID 504466; also: nearly all actives have a fitted effect of over 60% in size
#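 HEK293T cells expressing luciferase-tagged ELG1 were treated with compound or DMSO for 16 hr at 37°C. Luciferase activity was then read after 30 min with ONE-Glo at room temperature; rising signal flags genetic stress.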
# ELG1 repair inh: ELG1-dependent DNA repair inhibition | HEK293T ELG1-luciferase reporter, luminescence, 16 h; DNA damage induced by 5-fluorouridine | Potency, µM (titrated, usually from 46.1 µM), hits mostly inhibitors | actives 2.3% (n = 330,000) | AID 504467; also: nearly all actives have a fitted effect of over 55% in size
#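 Luminescence from the luciferase reporter, measured 30 min after ONE-Glo reagent at room temperature, was the read-out. Beforehand, 2,000 cells per well were exposed for 16 hr at 37 °C to 5-fluorouridine together with compound or vehicle.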
# SMN2 splice enh: increases expression of the SMN2 splice variant; Potency, µM (top dose mostly 46.1 µM), hits mostly activators; HEK293 SMN2-luciferase splicing reporter, luminescence, 30-36 h; actives 2.8% (n = 210,000); AID 1458; also: nearly all actives have a fitted effect of over 55% in size
#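 HEK293 cells carry an SMN2 […]–luciferase reporter in which exon 7 inclusion puts luciferase in frame. Cells were plated 10-12 h before compound addition, then incubated 30-36 h at 37C. ONE-Glo luminescence was read; sodium butyrate at 4.5 mM final served as control.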
# NPC1 promoter act: NPC1 promoter activation; actives 2.4% (n = 320,000); AID 485313; Potency, µM (top dose mostly 9.22 µM), most hits filed as activators; Huh7 NPC1 promoter luciferase reporter, 24 h; also: nearly all actives have a fitted effect of over 60% in size
#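 Stable NPC1-promoter luciferase Huh7 line; cpd (DMSO) 24 h, 37 °C, 5% CO2; Amplite luciferase reagent 10 min RT; luminescence readout. qHTS format.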
# Rab9 promoter act: Rab9 promoter activation; actives 2.8% (n = 320,000); Huh7 Rab9 promoter-luciferase reporter, luminescence, 24 h; AID 485297; Potency, µM (top dose mostly 9.22 µM), actives largely listed as activators; also: nearly all actives have a fitted effect of over 60% in size
#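 Huh7 cells stably carrying a Rab9 promoter-luciferase reporter, 1500 cells per well in OP-MEM I with 10% FBS, treated with compound 24 hours at 37C. Luciferase activity read by luminescence after 10 minutes with Amplite reagent.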
# FLuc counter: firefly luciferase modulation, counter-screen for miR-21 project | purified FLuc, Km substrates, luminescence inhibition | Potency, µM (doses to about 57.5 µM), hits mostly inhibitors | P08659 | actives 6.9% (n = 360,000); also: nearly all actives have a fitted effect of over 55% in size
# Target sequence (P08659 whole entry, looked up): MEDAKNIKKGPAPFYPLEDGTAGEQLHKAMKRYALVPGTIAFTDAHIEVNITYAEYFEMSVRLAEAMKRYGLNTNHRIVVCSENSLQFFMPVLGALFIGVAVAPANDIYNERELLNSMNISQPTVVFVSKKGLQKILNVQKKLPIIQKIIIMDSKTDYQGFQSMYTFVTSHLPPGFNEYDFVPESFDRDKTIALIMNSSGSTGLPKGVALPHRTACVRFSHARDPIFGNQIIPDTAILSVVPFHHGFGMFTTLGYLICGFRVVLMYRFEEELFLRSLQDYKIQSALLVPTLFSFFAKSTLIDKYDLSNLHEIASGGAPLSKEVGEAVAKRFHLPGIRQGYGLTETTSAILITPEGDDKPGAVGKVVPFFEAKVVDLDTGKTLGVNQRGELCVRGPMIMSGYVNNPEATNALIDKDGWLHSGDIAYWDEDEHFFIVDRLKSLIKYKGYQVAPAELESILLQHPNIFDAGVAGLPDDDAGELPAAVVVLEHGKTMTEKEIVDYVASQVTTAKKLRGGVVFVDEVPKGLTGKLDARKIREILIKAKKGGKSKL
#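 Biochemical qHTS of compounds, final roughly 60 µM downward over six points, against 10 nM purified firefly luciferase using Km concentrations of substrates (10 uM D-luciferin, 10 uM ATP) in Tris acetate pH 7.5 buffer; luminescence output.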
# Hits are given with their value; - = inactive; ? = inconclusive; . = no result given; [ ] = another dose, or the depositor's remark. In the library only some 9.3% were active in any assay of this set; here they are far more common. Calls follow the shape of the dose curve; as a rule, active = well fitted curve in the direction sought with a large enough effect; inconclusive = small, poorly fitted or top-dose-only effect, or another doubt; inactive = no such curve, though single readings can be large; an effect the other way counts as inactive or inconclusive.
SMILES,ELG1 genotoxic,ELG1 repair inh,SMN2 splice enh,NPC1 promoter act,Rab9 promoter act,FLuc counter
CC1CC1C(=O)OCC(=O)NCc1ccccc1Cl (stereo not given),-,-,-,-,-,-
Cn1ncc2c1ncn1nc(COc3ccc4ccccc4c3)nc21,-,-,-,-,-,-
O=c1cc(CCl)[nH]c2nc3ccccc3n12,-,-,.,-,-,?
COc1ccc(NC(=O)Nc2ccc(OCC(=O)N3CCOCC3)cc2)cc1OC,-,-,.,-,-,13µM
OC1CCN(Cc2ccc(OCc3ccccc3)cc2)CC1,?,?,.,2µM,?,11µM
CC(=O)Oc1ccc2cc(-c3ccccc3)c(=O)oc2c1,?,?,.,4µM,?,2.4µM
COc1ccccc1-n1nc(C(=O)O)c2ccccc2c1=O,-,-,-,-,-,?
Cc1ccc(/C=N/Nc2nc(C(C)(C)C)cs2)o1,?,?,13µM,?,?,13µM
O=C(Nc1cnn(C23CC4CC(CC(C4)C2)C3)c1)c1cc(-c2ccccc2)on1,-,-,-,-,-,-
O=C(CN1CCN(C2CCCCC2)CC1)Nc1cccc2ccccc12,-,-,-,-,-,-
O=C(/C=C/c1ccccc1)NCCS(=O)(=O)N1CCN(c2ccccc2)CC1,-,-,.,-,-,-
Cc1scc(C(=O)NNC(=O)CCC(=O)O)c1C,-,-,.,-,-,-
C#CCOCCOCCOCCNc1nc(N2CCN(C(=O)CCCCCCCCCCNC(=O)Cn3cc(CCCCCN)nn3)CC2)nc(N2CCN(C(=O)CCCCCCCCCCNC(=O)[C@@H](CCSC)n3cc(CCO)nn3)CC2)n1,-,?,.,-,-,-
CCC(C)c1ccc(OCCn2ccnc2)cc1 (stereo not given),-,-,-,-,-,-
O=C(Nc1cccc(-c2nc3ccccc3[nH]2)c1)c1ccco1,-,?,-,-,-,15.1µM
CCOC(=O)c1ccc(NC(=O)Cc2noc3ccc(C)cc23)cc1,.,.,.,.,.,8.5µM
O=C(c1ccccc1Br)N1CCN(Cc2ccc3c(c2)OCO3)CC1,-,?,.,-,-,-
CCCCCCCC[n+]1cccc2c3ccccc3ccc21,-,?,-,-,-,-
COc1ccc(CCNc2ncnc3c2c(C)c(C)n3CCCN(C)C)cc1OC,-,-,.,-,-,-
COc1ccc(C(=O)Nn2c(SCC(=O)NC3CCCCC3)nc3ccccc3c2=O)cc1,?,?,-,3.5µM,4µM,1.9µM
CC(=O)Oc1ccc2c(=O)oc(-c3ccccc3C)nc2c1,-,-,.,-,-,19µM
COC(=O)Nc1nnc(/C=C/c2ccc(OC)cc2)s1,?,?,8.9µM,?,3.5µM,6µM
COc1ccc(/C=C2\Sc3ccc(C(=O)N4CCN(Cc5ccccc5)CC4)cc3N(C)C2=O)cc1OC,-,23.1µM,.,-,-,-
O=C(COC(=O)CSCC(=O)N1CCCCC1)Nc1ccc(Cl)cc1,-,-,-,-,-,-
Cc1ccccc1NC(=O)c1ccccn1,-,?,.,-,-,?
SMILES,ELG1 genotoxic,ELG1 repair inh,SMN2 splice enh,NPC1 promoter act,Rab9 promoter act,FLuc counter
CC(Cc1ccco1)NC(=O)c1ccc(C(F)(F)F)cc1 (stereo not given),8.2µM,?,.,0.71µM,1µM,6.7µM
COc1ccc(-c2nc(SCC(=O)NC3CCCCC3)n[nH]2)cc1,-,?,.,-,-,15µM
Cc1ccc(-c2cnc3ccccc3n2)cc1C,?,?,.,?,-,0.536µM
COc1cc(NS(C)(=O)=O)ccc1Nc1c2ccccc2nc2ccccc12,?,?,-,-,-,12µM
COC(=O)C1=C(C)N(CCc2ccccc2)C(=O)C1(NS(=O)(=O)c1ccc(NC(C)=O)cc1)C(F)(F)F (stereo not given),-,-,-,-,-,-
CC(C)C(=O)Nc1ccc(-c2nnc(-c3ccccc3)o2)cc1,?,?,.,0.316µM,0.316µM,2.39µM
C/C(=N\O)C1CC(CC(=O)O)C1(C)C (stereo not given),-,-,.,-,-,-
Cc1ccccc1S(=O)(=O)Cc1ccc(C(=O)N2CCN(C3CCCCC3)CC2)o1,-,-,-,-,-,-
